PMC4336329 (PLoS ONE, 2015)
Screen size: about 310,000 compounds; about 14,000 (4.5%) showed an effect of 50% or more. Effects have a minus sign here. What follows is part of a selection rich in strong results, with near analogues and random picks from the rest.

target: human ether-à-go-go-related gene (hERG) potassium channel (human, UniProt Q12809); assay: primary screen, population patch clamp on CHO cells stably expressing hERG; higher = less effect of the substance
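Note: peak tail current of the secondary pulse compared with the same well before compound.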

Sequence of human ether-à-go-go-related gene (hERG) potassium channel (Q12809 whole entry, looked up): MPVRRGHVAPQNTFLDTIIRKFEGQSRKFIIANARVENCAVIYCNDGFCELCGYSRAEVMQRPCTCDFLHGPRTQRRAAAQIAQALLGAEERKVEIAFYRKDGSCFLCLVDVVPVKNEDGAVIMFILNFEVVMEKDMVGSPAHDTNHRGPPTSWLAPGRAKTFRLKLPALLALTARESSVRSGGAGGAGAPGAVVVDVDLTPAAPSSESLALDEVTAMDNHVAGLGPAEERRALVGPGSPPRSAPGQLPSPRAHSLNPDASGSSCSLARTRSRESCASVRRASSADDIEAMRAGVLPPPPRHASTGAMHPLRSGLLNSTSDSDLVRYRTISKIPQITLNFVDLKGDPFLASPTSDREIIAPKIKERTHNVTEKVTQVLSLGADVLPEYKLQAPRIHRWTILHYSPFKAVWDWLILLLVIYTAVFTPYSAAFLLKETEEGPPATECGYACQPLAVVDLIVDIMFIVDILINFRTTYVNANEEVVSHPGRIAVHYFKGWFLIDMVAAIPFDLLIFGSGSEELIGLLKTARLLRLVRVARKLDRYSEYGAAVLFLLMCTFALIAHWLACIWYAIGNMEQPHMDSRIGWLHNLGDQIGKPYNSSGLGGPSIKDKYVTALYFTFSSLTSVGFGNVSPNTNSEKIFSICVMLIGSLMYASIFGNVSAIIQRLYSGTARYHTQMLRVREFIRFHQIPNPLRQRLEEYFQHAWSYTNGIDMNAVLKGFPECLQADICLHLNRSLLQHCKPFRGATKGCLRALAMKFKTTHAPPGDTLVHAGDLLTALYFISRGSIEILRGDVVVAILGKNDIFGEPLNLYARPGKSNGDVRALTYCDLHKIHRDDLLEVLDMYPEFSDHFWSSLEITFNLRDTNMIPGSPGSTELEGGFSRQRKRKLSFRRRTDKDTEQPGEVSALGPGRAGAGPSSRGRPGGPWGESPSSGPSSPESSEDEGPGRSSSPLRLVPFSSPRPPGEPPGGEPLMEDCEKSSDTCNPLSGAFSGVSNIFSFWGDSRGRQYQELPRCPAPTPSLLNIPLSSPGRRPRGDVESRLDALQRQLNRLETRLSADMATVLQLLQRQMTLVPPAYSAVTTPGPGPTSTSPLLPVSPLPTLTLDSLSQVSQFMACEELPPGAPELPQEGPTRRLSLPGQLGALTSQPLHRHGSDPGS

Question: `O=C(CSc1cccc(C(F)(F)F)c1)Nc1cc(S(=O)(=O)N2CCCC2)ccc1Cl` was tested. Which “hERG current change (%, negative = inhibition) at 10uM” value did it give?
Answer: -5.28%

Question: `CC(=O)c1sc(NC(=O)CS(=O)(=O)c2ccccc2)nc1C` was tested. Which “hERG current change (%, negative = inhibition) at 10uM” value did it give?
Answer: -25.3%

Question: Which “hERG current change (%, negative = inhibition) at 10uM” value does the source give for `CCOCCCNC(=O)CN1CCN(S(=O)(=O)c2ccc3c(c2)CCC3)CC1` here?
Answer: 3.99%

Question: For `CN(C)c1ccc(NC(=O)CSc2nnc(-c3cccs3)n2Cc2ccco2)cc1`, which “hERG current change (%, negative = inhibition) at 10uM” value is on record?
Answer: -39.4%

Question: How did the “hERG current change (%, negative = inhibition) at 10uM” value turn out when `O=C(O)c1ccccc1N1C(=O)C2C3c4ccccc4C(Br)(c4ccccc43)C2C1=O` (stereo not shown) was run?
Answer: 18.4%

Question: `Cc1ccccc1N1CCN(CCCN2C(=O)C3CCCCN3C2=O)CC1` (stereo not shown) was tested. Which “hERG current change (%, negative = inhibition) at 10uM” value did it give?
Answer: -9.54%

Question: Which “hERG current change (%, negative = inhibition) at 10uM” value does the source give for `CN1CCN(c2nc(N)cc(=O)[nH]2)CC1` here?
Answer: 15.2%

Question: `CN(c1ccc(C(=O)N2CCOCC2)cc1[N+](=O)[O-])C1CCCCC1` was tested. Which “hERG current change (%, negative = inhibition) at 10uM” value did it give?
Answer: -23.1%

Question: `COC(=O)CNC(=O)C12CC3CC(C1)CC(c1ccc(C)cc1)(C3)C2` was tested. Which “hERG current change (%, negative = inhibition) at 10uM” value did it give?
Answer: 12.9%

Question: How did the “hERG current change (%, negative = inhibition) at 10uM” value turn out when `O=C(c1ccc2c(c1)OCO2)C1CCCN(Cc2ccc3nsnc3c2)C1` (stereo not shown) was run?
Answer: -71.4%

Question: With `CCCC(=O)NCc1cc(-c2nn(C)c(=O)c3ccccc23)ccc1OC` as the compound, how does the “hERG current change (%, negative = inhibition) at 10uM” value read?
Answer: 7.01%

Question: Which “hERG current change (%, negative = inhibition) at 10uM” value does the source give for `CCOc1ccc(-c2cc(N)n(S(=O)(=O)c3ccc(OC)cc3)n2)cc1` here?
Answer: 10.7%

Question: How did the “hERG current change (%, negative = inhibition) at 10uM” value turn out when `O=C(CCCc1ccccc1)c1ccc2c(c1)OCCO2` was run?
Answer: -5.25%

Question: Which “hERG current change (%, negative = inhibition) at 10uM” value does the source give for `O=C1NC(=O)C(CCc2ccncc2)(CCc2ccncc2)C(=O)N1CCc1ccc(F)cc1` here?
Answer: -68.5%

Question: `C[C@]12C[C@H](O)[C@H]3[C@@H](CCC4=CC(=O)CC[C@@]43C)[C@@H]1CC[C@@H]2C(=O)CO` was tested. Which “hERG current change (%, negative = inhibition) at 10uM” value did it give?
Answer: 0.529%

Question: Which “hERG current change (%, negative = inhibition) at 10uM” value does the source give for `COc1ccccc1-c1nnc(SC)n1C` here?
Answer: 36.9%

Question: How did the “hERG current change (%, negative = inhibition) at 10uM” value turn out when `O=C(Nc1ccccc1C(F)(F)F)N1CCN(c2ccccn2)CC1` was run?
Answer: 9.98%

Question: For `Cc1ccc(C)c(NC2=NCCCS2)c1`, which “hERG current change (%, negative = inhibition) at 10uM” value is on record?
Answer: 1.48%

Question: Which “hERG current change (%, negative = inhibition) at 10uM” value does the source give for `CC1(C)CC(=O)/C(=C(/O)Cc2ccccc2)C(=NCCc2ccccc2)C1` here?
Answer: -45.2%

Question: With `COc1ccc(NC(=O)CN2CCN(CC(=O)Nc3ccc(F)cc3)CC2)c(OC)c1` as the compound, how does the “hERG current change (%, negative = inhibition) at 10uM” value read?
Answer: -80.4%

Question: For `FC(F)(F)c1nnc2ccc(NCc3ccccc3)nn12`, which “hERG current change (%, negative = inhibition) at 10uM” value is on record?
Answer: 8.9%

Question: How did the “hERG current change (%, negative = inhibition) at 10uM” value turn out when `C/C(=N\NC(=S)Nc1cccc(C)c1)c1ccco1` was run?
Answer: -6.35%

Question: How did the “hERG current change (%, negative = inhibition) at 10uM” value turn out when `C#CCOCCOCCOCCNc1nc(N2CCN(C(=O)[C@H]([C@@H](C)CC)n3cc([C@@H](N)CO)nn3)CC2)nc(N2CCN(C(=O)[C@H](Cc3ccc(O)cc3)n3cc([C@@H](N)C(C)CC)nn3)CC2)n1.Cl` (stereo partly shown) was run?
Answer: 0.411%

Question: `COC(=O)C1=C(C(=O)OC)[C@@H]2N(C)c3ccc(OC)cc3[C@@]23C[C@@H](C(=O)OC)N(C(=O)C2CCC2)C3=N1` was tested. Which “hERG current change (%, negative = inhibition) at 10uM” value did it give?
Answer: -50%

Question: Which “hERG current change (%, negative = inhibition) at 10uM” value does the source give for `Br.O=C(CN1C2=NCCN2c2ccccc21)c1ccc(Br)s1` here?
Answer: -64.5%

Question: With `Cc1ccc(-c2c[n+]3c(n2-c2ccccc2)CCC3)cc1.[Br-]` as the compound, how does the “hERG current change (%, negative = inhibition) at 10uM” value read?
Answer: -48.9%

Question: For `CC1CCN(S(=O)(=O)c2ccc3c(c2)N(CC(=O)NCc2cccnc2)C(=O)CS3)CC1`, which “hERG current change (%, negative = inhibition) at 10uM” value is on record?
Answer: -53.3%

Question: With `Cc1ccccc1-c1ccc(/C=C2/SC(N3CCOCC3)=NC2=O)o1` as the compound, how does the “hERG current change (%, negative = inhibition) at 10uM” value read?
Answer: -15.9%

Question: Which “hERG current change (%, negative = inhibition) at 10uM” value does the source give for `CC(C)OCCCn1c(=O)c2ccccc2n2c(CCC(=O)O)nnc12` here?
Answer: 29.3%

Question: Which “hERG current change (%, negative = inhibition) at 10uM” value does the source give for `COc1ccccc1C(=O)NCCNc1nc2cc(C)cc(C)c2cc1C#N` here?
Answer: 13.3%

Question: With `COc1ccc(S(=O)(=O)N2CCOC23CCN(C(=O)c2ccc(Cl)cc2Cl)CC3)cc1` as the compound, how does the “hERG current change (%, negative = inhibition) at 10uM” value read?
Answer: -68.9%

Question: How did the “hERG current change (%, negative = inhibition) at 10uM” value turn out when `OCC1(Cc2cccc(Cl)c2)CCCN(Cc2ccc3cc(F)ccc3n2)C1` (stereo not shown) was run?
Answer: -23.8%

Question: With `O=C(COc1ccc(Cl)cc1Cl)N/N=C1\CCCc2ccccc21` as the compound, how does the “hERG current change (%, negative = inhibition) at 10uM” value read?
Answer: 2.52%

Question: How did the “hERG current change (%, negative = inhibition) at 10uM” value turn out when `CCN(Cc1ccccc1)S(=O)(=O)c1ccc(C(=O)N(CCCN(C)C)c2nc3cc(C)cc(C)c3s2)cc1.Cl` was run?
Answer: -4.15%

Question: Which “hERG current change (%, negative = inhibition) at 10uM” value does the source give for `O=C(CCNC(=O)c1ccc([N+](=O)[O-])cc1)Nc1ccccc1N1CCCC1` here?
Answer: -34.6%

Question: `COc1ccc(CNCCC(c2ccc(OC(C)C)cc2)c2ccccc2OC)cc1OC` (stereo not shown) was tested. Which “hERG current change (%, negative = inhibition) at 10uM” value did it give?
Answer: -71.3%

Question: Which “hERG current change (%, negative = inhibition) at 10uM” value does the source give for `CC(NC(=S)NCCc1ccccc1)C(c1cccs1)N1CCN(C)CC1` (stereo not shown) here?
Answer: -35.7%

Question: `CCn1c(CNC(=O)C2CCCCC2)cc2cc(C)ccc21` was tested. Which “hERG current change (%, negative = inhibition) at 10uM” value did it give?
Answer: 28%

Question: `CC1CCCN(CCCNC(=O)c2nn(C)c3c2CSc2ccccc2-3)C1` (stereo not shown) was tested. Which “hERG current change (%, negative = inhibition) at 10uM” value did it give?
Answer: -72.5%

Question: Which “hERG current change (%, negative = inhibition) at 10uM” value does the source give for `Fc1ccccc1C(c1nnnn1Cc1ccc2c(c1)OCO2)N1CCN(Cc2ccccc2)CC1` (stereo not shown) here?
Answer: -55.3%

Question: `O=C(O)c1cc(S(=O)(=O)NCc2ccco2)c(Cl)cc1Cl` was tested. Which “hERG current change (%, negative = inhibition) at 10uM” value did it give?
Answer: 14.9%

Question: For `C=CCN(CC=C)C(=O)C(=O)c1ccn(-c2c(C)csc2C(=O)OC)c1`, which “hERG current change (%, negative = inhibition) at 10uM” value is on record?
Answer: -70.3%

Question: Which “hERG current change (%, negative = inhibition) at 10uM” value does the source give for `CCOC(=O)c1cnc(-n2nc(C)cc2C)nc1Oc1ccc(C#N)cc1` here?
Answer: 21.3%

Question: With `COc1ccccc1/C=N/NC(=O)COCC(=O)N/N=C/c1ccccc1OC` as the compound, how does the “hERG current change (%, negative = inhibition) at 10uM” value read?
Answer: 3.56%

Question: For `O=C(CSc1nnc(-c2ccccc2)c(-c2ccccc2)n1)NCc1ccco1`, which “hERG current change (%, negative = inhibition) at 10uM” value is on record?
Answer: -55.5%

Question: Which “hERG current change (%, negative = inhibition) at 10uM” value does the source give for `COc1ccc(C)cc1NC(=O)c1ccc(NC(=O)CC2SC(N3CCCC3)=NC2=O)cc1` (stereo not shown) here?
Answer: 18.2%

Question: With `N=c1c(C(=O)NCCN2CCOCC2)cc2c(=O)n3ccccc3nc2n1CCCN1CCOCC1` as the compound, how does the “hERG current change (%, negative = inhibition) at 10uM” value read?
Answer: -4.43%

Question: Which “hERG current change (%, negative = inhibition) at 10uM” value does the source give for `CSc1ccc(/C=C/C(=O)NC(=O)c2ccccc2O)cc1` here?
Answer: 11.3%

Question: How did the “hERG current change (%, negative = inhibition) at 10uM” value turn out when `Cc1ccnc(NS(=O)(=O)c2ccccc2)c1` was run?
Answer: 15.2%

Question: `CCCCN1C(=O)C(=O)N(CC(=O)N2CCN(c3ccccc3)CC2)C1=O` was tested. Which “hERG current change (%, negative = inhibition) at 10uM” value did it give?
Answer: 3.67%

Question: For `Cc1c(N=Nc2c(O)n(C)c(=O)n(C)c2=O)c(=O)n(-c2ccccc2)n1C`, which “hERG current change (%, negative = inhibition) at 10uM” value is on record?
Answer: 8.74%

Question: How did the “hERG current change (%, negative = inhibition) at 10uM” value turn out when `Cc1ccc(CS(=O)Cc2ccc(C(=O)N3CCN(c4ccccn4)CC3)o2)cc1` (stereo not shown) was run?
Answer: -10.1%

Question: `COc1ccc2sc(N(CCCN(C)C)C(=O)c3ccc(S(=O)(=O)N4CCCC4)cc3)nc2c1.Cl` was tested. Which “hERG current change (%, negative = inhibition) at 10uM” value did it give?
Answer: -43.9%

Question: `Cc1cccc(NC(=O)Nc2ccc(Cl)c(Cl)c2)n1` was tested. Which “hERG current change (%, negative = inhibition) at 10uM” value did it give?
Answer: 9.38%

Question: How did the “hERG current change (%, negative = inhibition) at 10uM” value turn out when `O=C(O)CCc1nc2ccccc2c(=O)[nH]1` was run?
Answer: 38.7%

Question: For `Cc1cccc(OCC(O)CN2CCN(c3ccccn3)CC2)c1C.Cl` (stereo not shown), which “hERG current change (%, negative = inhibition) at 10uM” value is on record?
Answer: -45.5%

Question: Which “hERG current change (%, negative = inhibition) at 10uM” value does the source give for `COc1ccc(C)cc1N(CC(=O)N1CCOCC1)S(C)(=O)=O` here?
Answer: 21.2%

Question: For `Cc1c(C(=O)N2CCOCC2)[nH]c2ccc(OCc3ccccc3)cc12`, which “hERG current change (%, negative = inhibition) at 10uM” value is on record?
Answer: -13.2%
